According to PubChem BioAssay (Tox21):
Values without a mark were called inactive. Inconclusive results are not listed. A call without a number means that no potency is given here. Calls of active or inactive are those of the source. Calls follow the shape of the dose curve; as a rule, active = well fitted curve in the direction sought with a large enough effect in the repeat runs; inconclusive = weak or mixed curves; inactive = no such curve, though single readings can be large; an effect the other way counts as inactive or inconclusive.

What was measured:
[1] = A CellTox Green Cytotoxicity Assay to monitor cytotoxicity in HEK293 cells - 32 hour (AID 1224881); also: nearly all actives have a fitted effect of over 40% in size
In short: (§1)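 Cytotoxicity was tracked continuously in HEK293 cells by a DNA-binding dye excluded from viable cells. Compounds were transferred in DMSO 5 h after seeding; fluorescence was recorded at intervals up to 40 h.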

[2] = A CellTox Green Cytotoxicity Assay to monitor cytotoxicity in HepG2 cells - 0 hour (AID 1224882); also: nearly all actives have a fitted effect of over 35% in size
In short: (§2)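 Real-time, homogeneous cytotoxicity readout: dead-cell DNA staining by CellTox Green in HepG2 monolayers, fluorescence measured at timed intervals up to 40 h of continuous compound exposure.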

[3] = A CellTox Green Cytotoxicity Assay to monitor cytotoxicity in HepG2 cells - 32 hour (AID 1224883); also: nearly all actives have a fitted effect of over 50% in size
In short: as §2

[4] = A CellTox Green Cytotoxicity Assay to monitor cytotoxicity in HEK293 cells - 8 hour (AID 1224884); also: nearly all actives have a fitted effect of over 35% in size
In short: as §1

[5] = qHTS RealTime-Glo MT Cell Viability Assay in HepG2 cells - 16 hour (AID 1224885); also: nearly all actives have a fitted effect of over 50% in size
In short: (§3)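 Cells + NanoLuc/prosubstrate dispensed (600 cells/well) → 5 h at 37 C/5% CO2 → compounds in DMSO transferred → 40 h incubation at 37 C, luminescence read at 0, 8, 16, 24, 32, 40 h.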

[6] = qHTS RealTime-Glo MT Cell Viability Assay in HEK293 cells - 24 hour (AID 1224886); also: nearly all actives have a fitted effect of over 50% in size; also: potency is read from the fitted curve at half-maximal effect; as to activity change, negative = cytotoxicity: top concentration of the series differs between compounds
In short: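 Tox21 10K qHTS, HEK293, 600 cells/well, RealTime-Glo reagent co-dispensed with cells; 5 h preincubation, compound by pintool, 37 C, luminescence at 0–40 h.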

[7] = qHTS RealTime-Glo MT Cell Viability Assay in HEK293 cells - 8 hour (AID 1224887); also: nearly all actives have a fitted effect of over 50% in size; also: potency is read from the fitted curve at half-maximal effect; as to activity change, negative = cytotoxicity: top concentration of the series differs between compounds
In short: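 Nonlytic bioluminescent viability monitoring. HEK293 at 600 cells/well with reagent; 5 h settle; compound transfer by pintool; plates held at 37 C and read at set time points.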

[8] = A CellTox Green Cytotoxicity Assay to monitor cytotoxicity in HEK293 cells - 16 hour (AID 1224888); also: nearly all actives have a fitted effect of over 35% in size
In short: as §1

[9] = qHTS RealTime-Glo MT Cell Viability Assay in HepG2 cells - 0 hour (AID 1224889); also: nearly all actives have a fitted effect of over 50% in size
In short: as §3

CCCC/C=C/C=C\C=O
Potency [1]: inactive
outcome [2]: inactive
Potency [3]: inactive
Potency [4]: inactive
outcome [5]: inactive
Potency [6]: inactive
Potency [7]: inactive
outcome [8]: inactive
Potency [9]: inactive

CO[C@@H]1[C@@H](OC(N)=O)[C@@H](O)[C@H](Oc2ccc3c(O)c(NC(=O)c4ccc(O)c(CC=C(C)C)c4)c(=O)oc3c2C)OC1(C)C
Potency [1]: inactive
outcome [2]: inactive
Potency [3]: inactive
Potency [4]: inactive
outcome [5]: inactive
Potency [6]: inactive
Potency [7]: inactive
outcome [8]: inactive
Potency [9]: inactive

CC[C@H](C)C(=O)O[C@H]1C[C@H](O)C=C2C=C[C@H](C)[C@H](CC[C@@H](O)C[C@@H](O)CC(=O)O)[C@H]21
Potency [1]: inactive
outcome [2]: inactive
Potency [3]: inactive
Potency [4]: inactive
outcome [5]: inactive
Potency [6]: inactive
Potency [7]: inactive
outcome [8]: inactive
Potency [9]: inactive

Cc1nc2n(c(=O)c1CCN1CCC(c3noc4cc(F)ccc34)CC1)CCC[C@H]2O
cytotoxicity increase [1]: 6.5% [at 15.8 µM]
cytotoxicity [2]: -4% [at 15.8 µM]
cytotoxicity increase [3]: 2.66% [at 15.8 µM]
cytotoxicity increase [4]: 2.15% [at 15.8 µM]
activity change, negative = cytotoxic [5]: -0.162% [at 15.8 µM]
Potency [7]: 3.69 µM (active)
activity change [8]: 1.32% [at 15.8 µM]
activity change, negative = cytotoxicity [9]: 2.14% [at 15.8 µM]

Nc1ncnc(Nc2ccccc2)n1
Potency [1]: inactive
outcome [2]: inactive
Potency [3]: inactive
Potency [4]: inactive
outcome [5]: inactive
Potency [6]: inactive
Potency [7]: inactive
outcome [8]: inactive
Potency [9]: inactive

CCC(C)NC(N)=O (stereo not given)
Potency [1]: inactive
outcome [2]: inactive
Potency [3]: inactive
Potency [4]: inactive
outcome [5]: inactive
Potency [6]: inactive
Potency [7]: inactive
Potency [9]: inactive

C=C(C)C1CCC(C)(O)CC1 (stereo not given)
Potency [1]: inactive
outcome [2]: inactive
Potency [3]: inactive
Potency [4]: inactive
outcome [5]: inactive
Potency [6]: inactive
Potency [7]: inactive
outcome [8]: inactive
Potency [9]: inactive

O=Cc1ccc(Cl)c(Cl)c1
Potency [1]: inactive
outcome [2]: inactive
Potency [3]: inactive
Potency [4]: inactive
outcome [5]: inactive
Potency [6]: inactive
Potency [7]: inactive
outcome [8]: inactive
Potency [9]: inactive

CC/C=C\CC1=C(C)CCC1=O
Potency [1]: inactive
outcome [2]: inactive
Potency [3]: inactive
Potency [4]: inactive
outcome [5]: inactive
Potency [6]: inactive
Potency [7]: inactive
outcome [8]: inactive
Potency [9]: inactive

CNC(=O)[C@H]1O[C@@H](n2cnc3c(NCc4cc(Cl)ccc4OCc4cc(C)no4)ncnc32)[C@H](O)[C@@H]1N
Potency [1]: inactive
outcome [2]: inactive
Potency [3]: inactive
Potency [4]: inactive
outcome [5]: inactive
Potency [6]: inactive
Potency [7]: inactive
Potency [9]: inactive

Cc1[nH]cnc1-c1ccc(Cl)cc1
Potency [1]: inactive
outcome [2]: inactive
Potency [3]: inactive
Potency [4]: inactive
outcome [5]: inactive
Potency [6]: inactive
Potency [7]: inactive
outcome [8]: inactive
Potency [9]: inactive

CC1=CCC(C(C)C)=CC1
Potency [1]: inactive
outcome [2]: inactive
Potency [3]: inactive
Potency [4]: inactive
Potency [6]: inactive
Potency [7]: inactive
outcome [8]: inactive
Potency [9]: inactive

Cc1cccc(C)c1OCC(C)N (stereo not given)
Potency [1]: inactive
outcome [2]: inactive
Potency [3]: inactive
Potency [4]: inactive
outcome [5]: inactive
Potency [6]: inactive
Potency [7]: inactive
outcome [8]: inactive
Potency [9]: inactive

CC(C)C(=O)OCCc1ccccc1
outcome [2]: inactive
Potency [4]: inactive
Potency [6]: inactive
Potency [7]: inactive
outcome [8]: inactive

CCOC(=O)[C@H](CCc1ccccc1)N[C@@H](C)C(=O)N1C(=O)N(C)C[C@H]1C(=O)O
Potency [1]: inactive
outcome [2]: inactive
Potency [4]: inactive
outcome [5]: inactive
Potency [6]: inactive
Potency [7]: inactive
outcome [8]: inactive
Potency [9]: inactive

CCN(CC)CC(=O)Nc1c(C)cccc1C
Potency [1]: inactive
outcome [2]: inactive
Potency [3]: inactive
Potency [4]: inactive
outcome [5]: inactive
Potency [6]: 9.52 µM (active)
Potency [7]: 10.7 µM (active)
Potency [9]: inactive

C=C(C)C(=O)OCc1ccccc1
Potency [1]: inactive
outcome [2]: inactive
Potency [4]: inactive
outcome [5]: inactive
Potency [6]: inactive
Potency [7]: inactive
outcome [8]: inactive
Potency [9]: inactive

CC(C)C(=O)OCc1cccc(OC(=O)[C@@H]2N3C(=O)[C@@H](NC(=O)Cc4ccccc4)[C@H]3SC2(C)C)c1
Potency [1]: inactive
outcome [2]: inactive
Potency [3]: inactive
Potency [4]: inactive
outcome [5]: inactive
Potency [6]: inactive
Potency [7]: inactive
Potency [9]: inactive

CC(=O)Nc1cccc(C)c1
Potency [1]: inactive
outcome [2]: inactive
Potency [3]: inactive
Potency [4]: inactive
outcome [5]: inactive
outcome [8]: inactive
Potency [9]: inactive

CCCCNc1ccc(C(=O)OCCN(C)C)cc1
Potency [1]: inactive
outcome [2]: inactive
Potency [3]: inactive
Potency [4]: inactive
outcome [5]: inactive
Potency [6]: inactive
Potency [7]: inactive
outcome [8]: inactive
Potency [9]: inactive

N[C@@H](CCC(=O)Nc1ccc([N+](=O)[O-])cc1)C(=O)O
Potency [1]: inactive
outcome [2]: inactive
Potency [4]: inactive
Potency [6]: inactive
Potency [7]: inactive
outcome [8]: inactive
Potency [9]: inactive

CCNC(=O)C1CC(C)CCC1C(C)C (stereo not given)
Potency [1]: inactive
outcome [2]: inactive
Potency [3]: inactive
Potency [4]: inactive
outcome [5]: inactive
Potency [6]: inactive
Potency [7]: inactive
outcome [8]: inactive
Potency [9]: inactive

CCCCCCCCOS(=O)(=O)O
Potency [1]: inactive
outcome [2]: inactive
Potency [3]: inactive
Potency [4]: inactive
outcome [5]: inactive
Potency [6]: inactive
Potency [7]: inactive
outcome [8]: inactive
Potency [9]: inactive

CCCOC(OCCC)OCCC
Potency [1]: inactive
outcome [2]: inactive
Potency [3]: inactive
Potency [4]: inactive
outcome [5]: inactive
Potency [6]: inactive
Potency [7]: inactive
outcome [8]: inactive
Potency [9]: inactive

CCC(CC)CO
Potency [1]: inactive
outcome [2]: inactive
Potency [3]: inactive
Potency [4]: inactive
outcome [5]: inactive
Potency [6]: inactive
Potency [7]: inactive
outcome [8]: inactive
Potency [9]: inactive

COc1cc2c(cc1OC)C(=O)CC2
Potency [1]: inactive
outcome [2]: inactive
Potency [3]: inactive
Potency [4]: inactive
outcome [5]: inactive
Potency [6]: inactive
Potency [7]: inactive
outcome [8]: inactive
Potency [9]: inactive

Nc1ccc2cc(S(=O)(=O)O)cc(O)c2c1
Potency [1]: inactive
outcome [2]: inactive
Potency [3]: inactive
Potency [4]: inactive
Potency [6]: inactive
Potency [7]: inactive

FC(F)(F)c1ccccc1-n1ccnc1
Potency [1]: inactive
outcome [2]: inactive
Potency [3]: inactive
Potency [4]: inactive
outcome [5]: inactive
Potency [6]: inactive
Potency [7]: inactive
outcome [8]: inactive
Potency [9]: inactive

CCOC(=O)c1ccc(OC(=O)CCCCCN=C(N)N)cc1
Potency [1]: inactive
outcome [2]: inactive
Potency [3]: inactive
Potency [4]: inactive
outcome [5]: inactive
Potency [6]: inactive
Potency [7]: inactive
Potency [9]: inactive

CC(=O)NCCCCCC(=O)O
Potency [1]: inactive
outcome [2]: inactive
Potency [4]: inactive
outcome [5]: inactive
Potency [6]: inactive
Potency [7]: inactive
outcome [8]: inactive
Potency [9]: inactive

O=C1c2cccc3c2[C@H](CCC3)CN1[C@@H]1CN2CCC1CC2
Potency [1]: inactive
outcome [2]: inactive
Potency [3]: inactive
Potency [4]: inactive
outcome [5]: inactive
Potency [7]: inactive
outcome [8]: inactive
Potency [9]: inactive

O=C(NCCN1CCOCC1)c1ccc(Cl)cc1
Potency [1]: inactive
outcome [2]: inactive
Potency [4]: inactive
outcome [5]: inactive
Potency [6]: inactive
Potency [7]: inactive
outcome [8]: inactive
Potency [9]: inactive

Nc1nnc(-c2cccc(Cl)c2Cl)c(N)n1
Potency [1]: inactive
outcome [2]: inactive
Potency [3]: inactive
Potency [4]: inactive
outcome [8]: inactive
